Source: PubChem (National Center for Advancing Translational Sciences (NCATS))
This is a sample that favours compounds with a hit; in the whole collection about 10% have one here.
Six1-Eya2 inh – Six1/Eya2 interaction inhibition. activity change, % (concentration not given with the values). Q15475+O00167. AlphaScreen GST-Six1/His-Eya2 binding, biochemical; hits give low values. 360,000 compounds, 0.56% hits; in the data active means activity change below about -65%; inconclusive means mostly about -30% to -63%; further: on the % scale 0 is the no-effect control and ±100 the full control effect
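AlphaScreen luminescence read after one hour at 37 °C in darkness. Pin-transferred compounds met GST-Six1 and His-Eya2 protein (5X stock 250 nM/500 nM) plus glutathione donor and Ni-chelate acceptor beads (5X, 50 ug/mL).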
G9a block – blocks human histone lysine methyltransferase G9a | Potency, µM (top dose mostly 102 µM), for inactives: at the highest dose activity, negative = inhibition, hits mostly inhibitors | G9a H3K9 monomethylation, AlphaScreen, 2 h | 350,000 compounds, 8.8% hits | AID 504332 | Q96KQ7; further: potency means the concentration at half of the fitted maximal effect; on the % scale 0 is the no-effect control and ±100 the full control effect; nearly all actives have a fitted effect of over 75% in size
Target sequence (Q96KQ7 913-1193 limits assumed): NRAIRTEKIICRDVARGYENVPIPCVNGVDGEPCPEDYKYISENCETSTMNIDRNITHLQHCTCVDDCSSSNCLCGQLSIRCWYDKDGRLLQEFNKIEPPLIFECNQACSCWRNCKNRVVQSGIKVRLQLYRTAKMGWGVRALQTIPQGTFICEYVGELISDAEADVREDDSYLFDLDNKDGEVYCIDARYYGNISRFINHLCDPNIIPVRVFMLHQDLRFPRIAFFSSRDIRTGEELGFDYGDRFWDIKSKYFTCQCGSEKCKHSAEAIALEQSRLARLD
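Enzyme 20 nM + cpd, 15 min RT; add b-H3K9 pep 500 nM / SAM 20 uM; 2 h RT; anti-H3K9me1 Ab 0.5 ug/mL + SA donor / anti-rabbit acceptor beads 20 ug/mL each, 10 min; AlphaScreen read.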
HP1b binding inh – inhibitors of HP1-beta chromodomain binding to methylated histone tails. AlphaScreen HP1-beta / biotin-H3K9me3 peptide binding. Potency, µM (highest dose often 114 µM), for the others: at the highest dose activity change, negative = inhibition, usual class: inhibitors. 390,000 compounds, 0.56% hits; further: potency means the concentration at half of the fitted maximal effect; nearly all actives have a fitted effect of over 70% in size
Target sequence (P83916 whole entry, looked up): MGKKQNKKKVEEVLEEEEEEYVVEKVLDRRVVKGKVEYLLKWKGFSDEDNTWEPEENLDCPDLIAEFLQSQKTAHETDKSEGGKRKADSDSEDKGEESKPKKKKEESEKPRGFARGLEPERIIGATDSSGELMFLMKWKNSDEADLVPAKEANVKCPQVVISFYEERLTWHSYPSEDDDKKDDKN
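Compound inhibition of the preformed complex between 50 nM HP1-beta and 50 nM biotinylated H3K9me3 peptide was read by AlphaScreen. Buffer was PBS pH 7.4 with 0.01% Tween-20. Incubations ran 30 min at room temperature, with 10 ug/mL donor/acceptor beads.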
JMJD2A Tudor inh – JMJD2A Tudor domain (human) inhibition; AlphaScreen JMJD2A-Tudor / H3K4me3 peptide binding; Potency, µM (top dose mostly 114 µM), inactives show top-dose activity change, negative = inhibition, usual class: inhibitors; 390,000 compounds, 4.4% hits; AID 504339; further: potency means the concentration at half of the fitted maximal effect; on the % scale 0 is the no-effect control and ±100 the full control effect; nearly all actives have a fitted effect of over 50% in size
CtBP-E1A inh – blocks the CtBP interaction with E1A; AlphaScreen GST-E1A/His-CtBP binding, 1536-well; hits give low values; 340,000 compounds, 0.49% hits; AID 651724; activity change, % (test concentration not listed); in the data active means activity change below about -65%; inconclusive means mostly about -30% to -63%; further: on the % scale 0 is the no-effect control and ±100 the full control effect
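Protein mix (5X: 125 nM each GST-E1A, His-CtBP) was incubated with pinned compound 2 h at 37 deg C in dark, in 50 mM Tris pH 8.0 buffer with 300 mM NaCl. Glutathione donor and nickel acceptor beads followed; AlphaScreen signal read after 1 h.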
BAZ2B inh – inhibitors of human BAZ2B bromodomain; AID 504333; 360,000 compounds, 4.4% hits; Potency, µM (series often up to 114 µM), inactives show top-dose activity change, negative = inhibition, hits mostly inhibitors; AlphaScreen BAZ2B-H3K14Ac peptide displacement; further: potency means the concentration at half of the fitted maximal effect; on the % scale 0 is the no-effect control and ±100 the full control effect; nearly all actives have a fitted effect of over 60% in size
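Complex of BAZ2B and biotin-H3K14Ac (50 nM apiece) forms over 30 min at RT, then faces library compounds up to 110 uM for another 30 min; AlphaScreen beads added, 20 min dark incubation, luminescence read.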
* marks the source's active call; other numbers are inactive results; u = inconclusive; x = no result shown; ! = not active in a repeat; [ ] = another dose, or the depositor's remark. Unless noted, the call rests on the fitted dose curve; in most records, active means well fitted inhibition curve with a large enough effect; inconclusive means small, poorly fitted or top-dose-only effect; inactive means no such curve, though single readings can be large or run the other way.

SMILES	Six1-Eya2 inh	G9a block	HP1b binding inh	JMJD2A Tudor inh	CtBP-E1A inh	BAZ2B inh
COc1ccc(N2CCN(CC(=O)Nc3c(C)cc(C)cc3C)CC2)cc1	1	40µM*	5%	-27%	-9	-26%
CCOc1ccc(-c2n[nH]c(=S)n2Cc2ccccc2)cc1	4	3.5µM*	17%	45µM*	x	-10%
CCc1nnc(NC(=O)C(NC(=O)c2ccccc2Cl)C(C)C)s1 (centres undefined)	21	u	2%	-12%	0	-17%
O=C(O)c1ccc2c3n(nc2c1)-c1ccc(Cl)cc1CO3	-4	50µM*	27%	-15%	0	u
COc1cccc(Cn2c(NCc3ccc(C)cc3)nc3c2c(=O)n(C)c(=O)n3C)c1	x	10%[59 µM]	31%	2%	x	2%
CCc1nn2c(=O)cc(COC(=O)CNC(=O)c3ccccc3)nc2s1	x	-1%[59 µM]	-14%	-17%	x	-15%
Fc1ccccc1-n1ncc2c1ncn1nc(-c3ccccc3Cl)nc21	x	3%[59 µM]	7%	-14%	x	1%
O=C(NCc1ccccc1)c1cccc(OCC(=O)N2CCN(C(=O)c3ccco3)CC2)c1	-3	8.9µM*	0%	40µM*	1	u
COc1ccccc1CNC(=O)c1ccc2[nH]c(C)c(C)c2c1	x	u	u	u	x	50µM*
CCOc1ccc(-c2cn3c(n2)sc2cc(C(=O)NCCc4ccc(OC)c(OC)c4)ccc23)cc1	x	2%[59 µM]	43%	4%	x	0%
Cc1cccc(N=C2NC(=O)/C(=C/C=C/c3ccco3)S2)c1	u	14µM*	u	18µM*	-4	35µM*
COc1cccc(CNc2ccc3c(c2)ncn3C)c1OC	4	38%[59 µM]	-4%	u	-1	u
O=C(CSc1nnc(-c2ccccc2O)o1)N1CCCCC1	-6	10µM*	37%	-2%	-1	-31%
COc1cccc(N2CCN(C(=O)Cn3cnc4onc(-c5ccc(F)cc5)c4c3=O)CC2)c1	x	-32%[59 µM]	19%	-18%	x	-1%[57.1 µM]
O=C(CSCc1ccc(F)cc1)Nc1ccc(F)cc1	-4	-8%	51%	3%	1	-2%
Cc1cc(C)c(Cn2c(=O)n(Cc3ccccc3)c(=O)c3c(C)c(C)sc32)c(C)c1	x	4%[59 µM]	40%	-1%	x	-2%
COC(=O)c1c(C)sc(-c2c(-c3ccc4c(c3)OCCO4)[nH]c3[nH]c(=O)[nH]c(=O)c23)c1O	x	14µM*	u	50µM*	x	35µM*
COc1ccc(-c2nnc3n2N=C(c2ccccc2OC)CS3)cc1	x	x	x	-36%	x	x
N[C@@H](CS(=O)O)C(=O)O	x	21µM*!	x	x	x	x
COc1ccc(CCNC(=O)C(=O)NCC(c2ccco2)S(=O)(=O)c2ccc(C)cc2)cc1 (centres undefined)	x	-1%[59 µM]	49%	2%	x	0%
Cc1nn(C)c(C)c1CN(C)C(=O)CCCC(=O)O	9	2%[59 µM]	1%	50µM*	12	6%
O=S(=O)(c1ccc(F)cc1)c1nc(-c2ccco2)oc1Nc1ccc(F)cc1	u	50µM*	7%	-28%	-12	u
Cc1onc(-c2c(F)cccc2Cl)c1C(=O)NC1C(=O)N2C1SC(C)(C)C2C(=O)O (centres undefined)	x	23%[59 µM]	x	x	x	x
CN(C)c1ccc(CNC(=O)c2cc(S(=O)(=O)N3CCCC3)cn2C)cc1	-8	x	-12%	u	1	u
COc1cccc(C(=O)Nc2ccc(C(=O)OCc3cc(=O)n4nc(C5CC5)sc4n3)cc2)c1	x	-3%[12.7 µM]	15%	-10%	x	-15%
c1ccc(-c2nnc(N3CCN(c4ccccc4)CC3)nc2-c2ccccc2)cc1	-5	13µM*	-11%	u	2	u
CCn1c(SCC(=O)O)nc2sc3c(c2c1=O)CCC3	-4	45µM*	-2%	u	1	56µM*
